In the library only some 2.9% were active in any assay of this set; here they are far more common.
PAFAH2 inh = inhibitors of human PAFAH2; Q99487; recombinant PAFAH2, FP-rhodamine activity probe, fluorescence polarization; inhibition, % at 3.39 µM; actives 0.99% (n = 340,000); AID 492956;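 active means inhibition above the mean over all tested compounds plus 3 SD, cut at about 30% in these data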;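 further: inhibitors block probe labeling of enzyme so polarization drops; 0% = enzyme with DMSO and 100% = wells lacking PAFAH2 protein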
PAFAH1B3 inh = inhibitors of human PAFAH1B3; recombinant PAFAH1B3, FP-rhodamine probe, fluorescence polarization; inhibition, % at 3.39 µM; actives 0.28% (n = 340,000); AID 492972;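 active means inhibition above the screen-wide average of all tested compounds plus 3 SD, cut at about 25% in these data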;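 further: 0% = enzyme with DMSO only and 100% = wells lacking PAFAH1B3 protein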
Target sequence (Q15102 whole entry, looked up): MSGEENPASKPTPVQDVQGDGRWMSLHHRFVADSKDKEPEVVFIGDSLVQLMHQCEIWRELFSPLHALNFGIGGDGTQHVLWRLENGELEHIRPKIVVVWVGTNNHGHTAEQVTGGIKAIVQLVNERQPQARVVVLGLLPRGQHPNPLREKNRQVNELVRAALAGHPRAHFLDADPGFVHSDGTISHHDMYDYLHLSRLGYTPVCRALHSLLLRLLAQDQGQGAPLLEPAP
PAFAH1B2 FP inh = inhibitors of human PAFAH1B2; actives 1.2% (n = 340,000); inhibition, % at 3.39 µM; AID 492953; recombinant PAFAH1B2, FP-rhodamine activity probe, fluorescence polarization;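 active means inhibition above the mean of all tested compounds plus 3 SD, cut at about 24% in these data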;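 further: 0% = enzyme with DMSO and 100% = wells lacking PAFAH1B2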
EBNA-1 inh = blocks EBNA-1 binding to DNA. actives 0.34% (n = 300,000). AID 1950. inhibition, % at 14.8 µM. EBNA-1 DNA binding, fluorescence polarization; in the data active means inhibition above about 28%
rCAG binder = molecules binding r(CAG) RNA repeats; r(CAG) RNA repeat, TO-PRO-1 dye displacement fluorescence; actives 1.3% (n = 370,000); inhibition, % at 3 µM;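 active means inhibition above the plate cutoff, the mean of all test compounds on that plate plus 3 SD, cut at about 35% in these data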;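 further: 0% = DMSO alone and 100% = 100 µM mitoxantrone as full dye displacement; higher means more dye released from RNA so lower well fluorescence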
ZTA DNA inh = blocks Epstein-Barr virus ZTA, an EBNA-1 counter-screen. actives 0.15% (n = 320,000). ZTA-DNA binding, fluorescence polarization. inhibition, % at 11 µM; in the data active means inhibition above about 33%
Target sequence (P03206 whole entry, looked up): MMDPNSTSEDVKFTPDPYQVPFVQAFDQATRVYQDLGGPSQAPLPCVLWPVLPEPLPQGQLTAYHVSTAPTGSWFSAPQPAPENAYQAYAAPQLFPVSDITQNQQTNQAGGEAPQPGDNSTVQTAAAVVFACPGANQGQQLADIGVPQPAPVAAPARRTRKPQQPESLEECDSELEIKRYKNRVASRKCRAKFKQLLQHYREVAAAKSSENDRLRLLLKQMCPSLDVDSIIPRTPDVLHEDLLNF
* marks the source's active call; other numbers are inactive results.

For Cc1ccc(Cc2c(-c3cccc(Cl)c3)nc3ccc(C)cn23)cc1 the results were rCAG binder 4.
Screening CCN(Cc1ccccc1)S(=O)(=O)c1ccc2c(c1)NC(=O)CS2 returned PAFAH2 inh 9, PAFAH1B3 inh 5, PAFAH1B2 FP inh 24*, EBNA-1 inh 0, rCAG binder -2 and ZTA DNA inh 3.
For O=C(NCc1ccccc1)C1(C(=O)C2CC2)CC(c2ccccc2C(F)(F)F)=NO1 (stereo unspecified) the results were rCAG binder -1.
`Cc1ccc(N2CCN(/N=C/c3cccnc3)CC2)cc1` gave PAFAH2 inh -6, PAFAH1B3 inh 8, PAFAH1B2 FP inh 7 and rCAG binder -1.
CCc1nnc(NC(=O)C23CC4CC(CC(C4)C2)C3)s1 was read as PAFAH2 inh 9, PAFAH1B3 inh 6, PAFAH1B2 FP inh 30*, EBNA-1 inh 14, rCAG binder -5 and ZTA DNA inh 12.
Screening Cc1cc2nc3ccc(N(C)C)cc3nc2cc1N returned PAFAH2 inh 46*, PAFAH1B3 inh 32*, PAFAH1B2 FP inh 31*, EBNA-1 inh 10, rCAG binder -8 and ZTA DNA inh 23.
`Cc1ccc(C(=O)N(CCc2ccccc2)Cc2ccccc2)cc1S(=O)(=O)N1CCCCC1` gave PAFAH2 inh 0, PAFAH1B3 inh 2, PAFAH1B2 FP inh -1, EBNA-1 inh 4, rCAG binder 3 and ZTA DNA inh -7.
Screening O=C(COC(=O)c1ccc2c(c1Cl)C(=O)c1ccccc1C2=O)NC1CC1 returned PAFAH2 inh 34*, PAFAH1B3 inh 8, PAFAH1B2 FP inh 0, EBNA-1 inh -5, rCAG binder 12 and ZTA DNA inh -15.
O=S(=O)(Nc1ccc2cn[nH]c2c1)c1ccc(Cl)cc1 was read as PAFAH2 inh 17, PAFAH1B3 inh 12, PAFAH1B2 FP inh 32*, EBNA-1 inh 0 and ZTA DNA inh -17.
CCc1cc(=O)oc2cc(C)cc(OCC(=O)NC(Cc3ccc(Cl)cc3)C(=O)O)c12 (stereo unspecified) was read as PAFAH2 inh 7, PAFAH1B3 inh 6, PAFAH1B2 FP inh 25*, EBNA-1 inh 8, rCAG binder 34 and ZTA DNA inh 15.
O=C(CCSCc1cccc(Cl)c1)NCCc1ccc(Cl)cc1 was read as PAFAH2 inh 1, PAFAH1B3 inh 0, PAFAH1B2 FP inh 28*, EBNA-1 inh 4, rCAG binder -1 and ZTA DNA inh 7.
`[O-][n+]1onc2c1CCc1c-2nc(-c2ccccc2)n1OCc1ccccc1` gave PAFAH2 inh 6, PAFAH1B3 inh 4, PAFAH1B2 FP inh 2, EBNA-1 inh 5, rCAG binder 0 and ZTA DNA inh 21.
`O=C(COC(=O)CC1CC2CCC1C2)Nc1ccc(F)cc1` (stereo unspecified) gave PAFAH2 inh 75*, PAFAH1B3 inh 0, PAFAH1B2 FP inh 6, EBNA-1 inh -2, rCAG binder -4 and ZTA DNA inh -7.
For CCN(CC)CCCNC(=O)CC1Oc2ccccc2NC1=O (stereo unspecified) the results were rCAG binder 2.
For CCOc1cc(OCC)cc(C(=O)O)c1 the results were PAFAH2 inh 0, PAFAH1B3 inh 4, PAFAH1B2 FP inh 6, EBNA-1 inh 11, rCAG binder -3 and ZTA DNA inh 5.
`O=c1c(OC2OC(CO)C(O)C(O)C2O)c(-c2ccc(O)c(O)c2)oc2cc(O)cc(O)c12` (stereo unspecified) gave PAFAH2 inh -7, PAFAH1B3 inh 46*, PAFAH1B2 FP inh 3, EBNA-1 inh -15, rCAG binder 3 and ZTA DNA inh 7.
Screening CCOC(=O)CCCCC(=O)c1[nH]c(=O)[nH]c1CSc1nc(C)cc(=O)[nH]1 returned PAFAH2 inh -1, PAFAH1B3 inh 0, PAFAH1B2 FP inh 5, EBNA-1 inh 6, rCAG binder -2 and ZTA DNA inh -2.
For O=C(O)c1ccc(-n2nnnc2SCc2ccccc2Br)cc1 the results were PAFAH2 inh 1, PAFAH1B3 inh 5, PAFAH1B2 FP inh 27*, EBNA-1 inh 11, rCAG binder 7 and ZTA DNA inh 6.
`O=C(COc1ccc(Cl)cc1)NC1=NN(c2ccccc2)C(=O)C1` gave PAFAH2 inh 0, PAFAH1B3 inh 5, PAFAH1B2 FP inh 68*, EBNA-1 inh 13, rCAG binder 14 and ZTA DNA inh 19.
O=c1c2ccccc2nc2n1C(CSCc1ccc(Cl)cc1Cl)CS2 (stereo unspecified) was read as PAFAH2 inh 12, PAFAH1B3 inh 10, PAFAH1B2 FP inh 39*, EBNA-1 inh -4, rCAG binder 4 and ZTA DNA inh 5.
N#Cc1ccc(Nc2nc(-c3ccc(O)cc3O)cs2)cc1C(F)(F)F was read as PAFAH2 inh 9, PAFAH1B3 inh 26*, PAFAH1B2 FP inh 11 and ZTA DNA inh 3.
Cc1cc(S(=O)(=O)Nc2ccccc2C(=O)O)ccc1Cl was read as PAFAH2 inh -1, PAFAH1B3 inh 4, PAFAH1B2 FP inh 15, EBNA-1 inh 6, rCAG binder 29 and ZTA DNA inh -15.
`COc1ccc(-n2nnnc2SCC(=O)N2CCCC2=O)cc1` gave PAFAH2 inh 0, PAFAH1B3 inh 3, PAFAH1B2 FP inh 5, rCAG binder 4 and ZTA DNA inh -15.
COc1ccc(S(=O)(=O)Nc2ccc3c(c2)CC(=O)N([C@@H](C)CO)C[C@@H](C)[C@@H](CN(C)Cc2ccccc2)O3)cc1 was read as PAFAH2 inh 3, PAFAH1B3 inh 7, PAFAH1B2 FP inh 38* and rCAG binder 2.
Cc1ccc(-c2nc(C3CCCN(S(=O)(=O)c4ccc(C)c(C)c4)C3)no2)cc1 (stereo unspecified) was read as rCAG binder 5.
`CC(C)C[C@H]1COc2cc(Br)ccc2S(=O)(=O)N1Cc1cn(Cc2ccc(Br)cc2)nn1` gave rCAG binder 2.
O=C(NNS(=O)(=O)c1ccc(F)cc1)c1ccccc1O was read as PAFAH2 inh 3, PAFAH1B3 inh 0, PAFAH1B2 FP inh 7, EBNA-1 inh -5, rCAG binder 1 and ZTA DNA inh -17.
`Cn1c(CCN2CCCC2)nc2cc(NS(=O)(=O)c3ccc(Cl)cc3)ccc21` gave PAFAH2 inh 5, PAFAH1B3 inh 2, PAFAH1B2 FP inh 28*, EBNA-1 inh 4, rCAG binder 2 and ZTA DNA inh 8.
O=c1cccc(-c2ccc3ccccc3c2)o1 was read as rCAG binder 6.
